Experimental findings from PubChem BioAssay AID485341 (National Center for Advancing Translational Sciences (NCATS), 2010) are described below.

The structures appear in SMILES notation. About 1,700 (0.52%) of roughly 330,000 compounds were called active. Entries that show only a call come without a potency. The call rests on the fitted dose curve; in most records, active means well fitted inhibition curve with a large enough effect; inconclusive means small, poorly fitted or top-dose-only effect; inactive means no such curve, though single readings can be large or run the other way. For the sample, actives were picked, then their nearest neighbours and some compounds at random.
Potency means the concentration at half of the fitted maximal effect.

Chain of Beta-lactamase (Escherichia coli (strain K12)) (P00811 whole entry, looked up): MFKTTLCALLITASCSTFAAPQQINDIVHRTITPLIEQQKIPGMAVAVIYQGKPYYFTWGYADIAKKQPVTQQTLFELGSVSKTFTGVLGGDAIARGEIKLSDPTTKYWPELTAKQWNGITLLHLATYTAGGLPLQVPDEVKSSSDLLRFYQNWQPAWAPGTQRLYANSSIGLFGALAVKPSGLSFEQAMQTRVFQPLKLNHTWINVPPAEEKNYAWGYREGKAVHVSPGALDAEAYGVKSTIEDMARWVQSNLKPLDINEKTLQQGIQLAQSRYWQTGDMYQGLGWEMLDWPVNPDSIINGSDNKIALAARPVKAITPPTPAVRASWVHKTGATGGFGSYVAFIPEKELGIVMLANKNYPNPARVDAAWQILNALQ

This assay concerns the target Beta-lactamase (Escherichia coli (strain K12)) (UniProt P00811). The assay can be described thus: qHTS Inhibitors of AmpC Beta-Lactamase (assay without detergent). Further: nearly all actives have a fitted effect of over 20% in size. As to conditions: AmpC nitrocefin hydrolysis, absorbance 480 nm, 0.0001% Triton; series mostly up to 57.1 µM. In short, it runs like this: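 20 mM phosphate pH 7.0 + 0.01% (detergent screen) or 0.0001% Triton X-100; 5.3 nM AmpC reagent; cpd preinc 15 min RT; nitrocefin (800 uM stock) to start; A480 q20 s × 4 min; Activity was normalised to no-enzyme and no-compound control wells.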
Consider `Cc1cc(NC(=O)CSCc2nc(-c3cccc(Cl)c3)oc2C)no1`, for which the Potency entry was “inactive”. For `Cc1ccc(CNC(=O)CC(NC(=O)c2ccccc2)c2ccccc2)cc1` (configuration not stated) the value was “inactive”; for `CC(C)n1c(=O)c(C=Nc2ccc(Br)cc2)c(O)n(Cc2ccco2)c1=O`, 14.1 µM (active); for `COCCOC(=O)c1[nH]c2c(c1C)C(=O)CC(c1ccc(OC)cc1)C2` (configuration not stated), “inactive”. Consider `COc1ccc(NC(=O)CSc2nc(C)cs2)cc1`, for which the Potency entry was “inactive”. Turning to `O=C(CSc1nnc(-c2cccs2)n1Cc1ccccc1)N1CCc2ccccc2C1`, the Potency result is “inactive”. For `CCOc1ccc(CN2CCNC(=O)C2CC(=O)NCCCC2CCCC2)cc1` (configuration not stated) the value was “inactive”; for `CCO/C=C1\C(=O)N(c2ccc(OCC)cc2)C(=O)c2ccccc21`, “inactive”; for `O=C1c2ccccc2NC(c2ccccn2)N1NS(=O)(=O)c1ccccc1` (configuration not stated), “inactive”. In the case of `Cc1cc(O)c(C(=O)/C=C/c2c(F)c(F)c(F)c(F)c2F)c(=O)o1`, the Potency was 11.2 µM (active). For the molecule `COc1ccc(N2CCN(C(=O)CNC(=O)c3ccc(Br)o3)CC2)cc1`, the Potency entry is “inactive”. Take `Cc1nn(Cc2ccc(Cl)c(Cl)c2)c(C)c1NC(=O)c1cc(C2CC2)on1`: the Potency is 10 µM (active). For `COc1cc(OC)cc(C(=O)NNC(=O)CNC(=O)c2ccc(Br)o2)c1` the value was “inactive”; for `CN(C)CCN(Cc1ccccc1)S(=O)(=O)c1csc(C(N)=O)c1`, “inactive”; for `CCCNS(=O)(=O)c1ccc(CCC(=O)N2CCCC2)cc1`, “inactive”.

Take `O=C(N[C@@H](Cc1ccccc1)C(=O)OCc1ccccc1)c1nc[nH]c1C(=O)N[C@@H](Cc1ccccc1)C(=O)OCc1ccccc1`: the Potency entry was “inactive”.

With `CC(C)CCn1c(CN(C)Cc2ccccc2)nc2c1c(=O)n(C)c(=O)n2C`, the Potency result was “inactive”. Turning to `COC(=O)CSc1snnc1-c1ccc(Cl)c(Cl)c1`, the Potency entry was “inactive”.

With `O=C(O)CN1c2cccc3cccc(c23)S1(=O)=O`, the Potency result was “inactive”. As to `Cc1cc(=O)[nH]c(SCc2cc(Cl)ccc2OC(F)F)n1`, the Potency entry is “inactive”.

In the case of `O=C(CNC1CCCCC1)NCC1(c2ccccc2)CCCC1`, the Potency entry was “inactive”.

Consider `CCC(C(=O)Nc1ncccn1)(C(F)(F)F)C(F)(F)F`, for which the Potency entry was “inactive”. For the molecule `Cc1ccccc1-c1nc(CS(=O)(=O)CC(=O)N2CCc3ccccc3C2)c(C)o1`, the Potency was 11.2 µM (active).

With `c1csc(-c2nnc(COc3ccc4c(c3)OCO4)o2)c1`, the Potency result was “inactive”. `CCC[C@H]1CCCC/C=C\CCCC(=O)OCCN1C(=O)OC(C)(C)C`: the Potency result was “inactive”. With `Cc1cc(C)c(OCCN2CC(C)OC(C)C2)c(Br)c1` (configuration not stated), the Potency result was “inactive”. With `O=C(CSc1nnc(-c2c[nH]c3ccccc23)n1-c1ccc(F)cc1)NCc1ccco1`, the Potency entry was “inactive”.

Consider `COCCn1c(CN(Cc2ccccc2)Cc2ccccc2)nc2c1c(=O)n(C)c(=O)n2C`, for which the Potency entry was “inactive”. Regarding `CC(C)CCN1NC2(CCC(C)CC2)NC1=S` (configuration not stated), the Potency result is “inactive”.

Turning to `O=C(COC(=O)c1cc(=O)[nH]c2ccccc12)Nc1nc(-c2cccc(Br)c2)cs1`, the Potency was 14.1 µM (active). Consider `CCOC(=O)Cn1c2c(c(-c3ccccc3OC)cc1=O)CCCC2`, for which the Potency result was “inactive”. In the case of `COc1ccc(COC(=O)c2n[nH]c3ccccc23)cc1F`, the Potency result is “inactive”. Then `Cc1ccc(C(C[N+](=O)[O-])c2c(C)cc3ccccn23)cc1` (configuration not stated), with 22.4 µM (active).

`Nc1c(N(CCCO)C(=O)C2CCCC2)c(=O)[nH]c(=O)n1Cc1ccccc1`: the Potency entry is “inactive”. Then `CCOc1ccc2[nH]c(C(=O)N/N=C/c3cccc(OC)c3OC)cc2c1`, with “inactive”; and `O=C(COC(=O)c1ccccc1SCC(=O)NC1CCCCC1)NC1CCCCC1`, with “inactive”; and `COc1ccc(-n2c(SCC(=O)NCc3cccs3)nnc2-c2ccoc2C)cc1`, with “inactive”. Consider `CC1(C)C2CC=C(/C=N/NC(=O)C3CC3)C1C2` (configuration not stated), for which the Potency result is “inactive”.

Turning to `CCc1ccc(C(=O)NN=C2CCCCCC2)s1`, the Potency result was “inactive”.

In the case of `CCOC(=O)c1sc(NC(=O)CSc2nc(O)c(Cc3ccccc3)c(=O)[nH]2)nc1C`, the Potency is 15.8 µM (active). Take `O=C(NC1CC1)C1=C[C@H](c2c[nH]c3ccccc23)C[C@H](OCc2ccc(CO)cc2)O1`: the Potency result was “inactive”.

Turning to `COc1ccc(CNC(=O)CN2C(=O)NC3(CCCc4sccc43)C2=O)cc1` (configuration not stated), the Potency entry was “inactive”. As for `Cc1cc(C)cc(C(=O)NC2C(=O)N3C(C(=O)O)=C(CSc4nnc(C)s4)CSC23)c1` (configuration not stated), the Potency result was “inactive”. In the case of `Nc1nc2n(n1)C(c1ccco1)CC(c1ccc(Cl)c(Cl)c1)N2` (configuration not stated), the Potency entry is “inactive”.

Consider `CC(C)c1ccc(Nc2nnc(SCC(=O)c3nnc(-c4ccccc4)o3)s2)cc1`, for which the Potency is 25.1 µM (active). On to `C[C@H](NC(=O)c1ccccc1)C(=O)OCC(=O)c1c[nH]c2ccccc12`, for which the Potency result was “inactive”. Then `CC1(c2ccccc2Cl)NC(=O)N(CC(=O)NC(=O)NCc2ccco2)C1=O` (configuration not stated), with “inactive”. For the molecule `Cc1ncn2cc(-c3ccc(Cl)cc3Cl)[nH]c(=O)c12`, the Potency result is “inactive”.

With `O=S(=O)(c1ccc(SCc2ccccc2)nc1)N1CCCCCC1`, the Potency result was “inactive”. As to `O=C(CN1C(=O)NC2(CCCCC2)C1=O)NCCC1=CCCCC1`, the Potency result was “inactive”. `O=C(CCCn1c(=O)oc2ccccc21)Nc1cccnc1`: the Potency entry is “inactive”.

Take `CC(C)CCN1C(=O)c2ccc(C(=O)Nc3cccc(S(N)(=O)=O)c3)cc2C1=O`: the Potency entry was “inactive”. For the molecule `O=C(CSc1ccccc1)Nc1cccc(S(=O)(=O)N2CCCCC2)c1`, the Potency entry is “inactive”. With `Cn1c(=O)c2c(SCC(=O)N3CCOCC3)nc(C3CC3)nc2n(C)c1=O`, the Potency is 10 µM (active). `CC(NC(=O)COC(=O)c1cc(=O)[nH]c2ccccc12)c1ccccc1` (configuration not stated): the Potency result is “inactive”. For the molecule `Cc1ccc(S(=O)(=O)N(Cc2ccccc2)c2ccccn2)cc1[N+](=O)[O-]`, the Potency entry was “inactive”.

Consider `C/C(=N\Nc1ncc(Cl)cc1Cl)c1ccc(S(=O)(=O)NCc2ccco2)cc1`, for which the Potency is 31.6 µM (active). Turning to `CCOC(=O)c1ccc(NC(=O)CS(=O)(=O)c2cn(CC)c3ccccc23)cc1`, the Potency result was “inactive”. For `C=CC1=C(C(=O)O)N2C(=O)[C@@H](NC(=O)/C(=N\OCC(=O)O)c3csc(N)n3)[C@H]2SC1`, the Potency was 2 µM (active). Then `CCOC(CNC(=O)C(=O)NCC(c1ccco1)N1CCN(c2ccc(OC)cc2)CC1)OCC` (configuration not stated), with “inactive”. For `CCn1c(SCCC(C)C)nnc1-c1c[nH]c2ccccc12` the value was “inactive”; for `Oc1c(CN2CCCC2)cc(COCc2ccccc2)c2cccnc12`, “inactive”.
